Rows were chosen to be rich in hits. Some 3.7% of all compounds tested hit in one or more screens of this group.
ERb coact inh: ER-beta (human) coactivator binding inhibition; Q92731; inhibition, % at 25.6 µM; TR-FRET ER-beta LBD / SRC1-Cy5 peptide binding; receptor agonist-loaded with 1 µM estradiol; hit rate 1.3% among 86,000;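 active means compounds whose percent inhibition of the receptor-coactivator binding signal exceeds about 50% in the single-dose screen, limit read from the data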
Target sequence (Q92731 whole entry, looked up, the tested form may be a part): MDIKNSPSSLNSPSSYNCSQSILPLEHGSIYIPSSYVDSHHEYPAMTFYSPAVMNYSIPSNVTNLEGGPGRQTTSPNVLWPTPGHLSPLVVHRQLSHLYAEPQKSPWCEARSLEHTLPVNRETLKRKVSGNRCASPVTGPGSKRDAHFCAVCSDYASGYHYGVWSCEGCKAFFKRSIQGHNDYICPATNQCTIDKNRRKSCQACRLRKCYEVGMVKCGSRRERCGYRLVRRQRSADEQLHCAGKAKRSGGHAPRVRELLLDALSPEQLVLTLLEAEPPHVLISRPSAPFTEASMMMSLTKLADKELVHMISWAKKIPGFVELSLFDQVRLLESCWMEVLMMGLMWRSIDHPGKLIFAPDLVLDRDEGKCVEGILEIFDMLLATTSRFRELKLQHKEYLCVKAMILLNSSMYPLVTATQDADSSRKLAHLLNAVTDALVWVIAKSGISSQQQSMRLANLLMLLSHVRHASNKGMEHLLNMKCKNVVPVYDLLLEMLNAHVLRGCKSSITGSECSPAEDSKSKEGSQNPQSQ
Smad3 FoxH1 inh: inhibitors of human Smad3 transcription factor binding. P84022. TR-FRET Smad3/Dy647-FoxH1 peptide binding, europium anti-His. inhibition, % at 25 µM. hit rate 0.29% among 88,000. AID 630;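 active means compounds that reduce the energy-transfer binding signal between the protein and its labelled peptide by more than half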
ERa coact inh: ER-alpha (human) coactivator binding inhibition. P03372. TR-FRET ER-alpha LBD / SRC-1 peptide, estradiol-bound. inhibition, % at 25.6 µM. hit rate 1.7% among 86,000. AID 629; in the data active means inhibition above about 50%
ERa coact pot: enhances coactivator binding to human estrogen receptor alpha; P03372; TR-FRET ERalpha-LBD/SRC-Cy5 coactivator binding, 2 h; 100 = basal binding, no effect; coactivator binding (% of control), % at 25.6 µM; hit rate 1.3% among 86,000; in the data active means activity above about 200%;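 further: binding measured in presence of low estradiol as agonist stimulus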
A number is an active result; - = inactive; . = not tested or not shown; [ ] = remark or other dose.

SMILES | ERb coact inh | Smad3 FoxH1 inh | ERa coact inh | ERa coact pot
O=C(NCC1c2ccccc2CCN1C(=O)CN1C(=O)c2ccccc2C1=O)C1CCCCC1 (stereo unspecified) | - | - | - | -
O=C(CSc1ncnc2c1oc1ccccc12)Nc1cccc(Cl)c1 | - | - | - | 373[fluorescence artefact?]
CCCCC(=O)Nc1ccc(C(=O)Nc2nnc(COC)s2)cc1 | - | - | - | -
COc1cccc2c1C(=O)c1c(O)c3c(c(O)c1C2=O)C[C@](O)(C(=O)CO)C[C@@H]3O[C@@H]1C[C@H](N)[C@@H](O)[C@H](C)O1 | . | - | . | .
O=C1c2ccccc2-c2c1cccc2C(=O)N1CCOCC1 | 55.5[fluorescence artefact?] | - | - | -
CC1SC(=NC(=O)C(C)N2C(=O)c3ccccc3C2=O)NC1=O (stereo unspecified) | - | - | - | -
N#Cc1c(-c2ccc(Br)cc2)nc2n(c1=O)CCCS2 | - | - | - | 239
NC(=O)N[C@H](CC(=O)O)C(=O)O | . | - | . | .
COc1ccc2c3c(ccc2c1)N[C@H](C(=O)O)CC3 | . | - | . | .
CC(NC(=O)c1noc2c1CCCC2)c1ccccc1 (stereo unspecified) | - | - | - | -
NC(=O)[C@H]1CCCN1Cc1ccc2c(c1)OCO2 | . | - | . | .
O=C(Nc1ccc(N2CCCC2)cc1)C(Cl)c1ccccc1 (stereo unspecified) | 50 | - | 59 | -
Brc1ccc(Nc2nc3ccccc3n3nnnc23)cc1 | - | - | - | -
Cc1ccnc(SCC(=O)Nc2oc(-c3ccccc3)c(-c3ccccc3)c2C#N)n1 | - | - | - | -
CCOc1ccccc1-c1nc(-c2ccc(NC(=O)Cc3ccc(OC)cc3)cc2)no1 | 50.2[fluorescence artefact?] | - | - | 287.1[fluorescence artefact?]
Brc1cccc(-c2nnc(-c3ccccc3)o2)c1 | - | - | - | -
Nc1ccc(-c2ccc(Nc3cc(S(=O)(=O)O)c(N)c4c3C(=O)c3ccccc3C4=O)cc2)c(S(=O)(=O)O)c1 | . | 93.7 | . | .
CC(Cc1ccc(O)c(O)c1)C(C)Cc1ccc(O)c(O)c1 (stereo unspecified) | 82.8[fluorescence artefact?] | - | 65.9 | -
CSc1nc2ccc3nc(NC(=O)c4ccc(Cl)s4)sc3c2s1 | - | - | 58.8[fluorescence artefact?] | -
O=C1C(N2CCOCC2)=C(n2nnc3ccccc32)C(=O)c2ccccc21 | - | 52.3 | - | -
C[C@@]12CC[C@H]3c4ccc(O)cc4CC[C@@H]3[C@H]1CC[C@H]2OC(=O)CCc1ccccc1 | . | - | . | .
CCC(=O)/C=C1/Sc2ccc(OC)cc2N1CC | 99.4[fluorescence artefact?] | - | - | -
CSCCC1NC(=O)NC1=O (stereo unspecified) | - | - | 62.5 | -
Cc1c(C(=O)N2CCOCC2)sc2ncnc(N3CCc4ccccc4C3)c12 | - | - | - | -
Cc1ccc(NC(=O)Cc2nnc(SCC(=O)c3ccc(Br)cc3)n2C)cc1 | - | - | - | 201[fluorescence artefact?]
SMILES | ERb coact inh | Smad3 FoxH1 inh | ERa coact inh | ERa coact pot
Cc1ccc(CCNS(=O)(=O)c2cnc[nH]2)cc1 | 70.0 | - | - | -
NC(=O)c1c(NC(=O)COC(=O)CSc2nnc(-c3ccc(Cl)cc3)o2)sc2c1CCC2 | - | - | 58[fluorescence artefact?] | -
Cc1ccc2[nH]c3c(c2c1)CN(C(=O)CN1CCCc2ccccc21)CC3 | - | - | - | -
C/C(=N\O)c1ccc2cc(Br)c3ccccc3c2c1 | . | - | . | .
COc1ccc(OC)c(C(=O)CSc2nnc(-c3ccc(OC)c(OC)c3)o2)c1 | - | - | - | 329
O=S(=O)(N1CCCCC1)n1nnc2ccccc21 | - | - | - | -
CCCS(=O)(=O)N1CCN(S(=O)(=O)c2ccccc2)CC1 | - | - | - | -
Cc1oc2c(cc(NS(=O)(=O)c3ccc4c5c(cccc35)C(=O)N4)c3ccccc32)c1C(=O)OC(C)C | 57 | - | 93[fluorescence artefact?] | -
CCOc1ccccc1NC(=O)CSc1ncnc2c1oc1ccccc12 | - | - | - | 274[fluorescence artefact?]
Cn1c(=O)c2c(ncn2Cc2ccccc2)n(C)c1=O | - | - | - | -
Sc1oc(-c2ccccc2)cc1C=Nc1ccccc1 | - | - | - | -
O=C(NCc1ccccc1)c1ccc(/C=N/O)nc1 | - | - | - | -
O=C(Nc1ccc(N2CCOCC2)cc1)c1ccncc1 | - | - | - | -
CC(=O)CSc1ncnc2c1oc1ccccc12 | - | - | - | -
O=C(NCc1ccc2c(c1)OCO2)c1cc2c(s1)CSC2 | - | - | - | -
CCOc1cc(N2CCOCC2)c(OCC)cc1NC(=O)COc1ncnc2ccc(Br)cc12 | - | - | 54[fluorescence artefact?] | -

From PubChem BioAssay
